Data published in PubChem BioAssay (NCATS).
Results filed as inconclusive are left out. A call without a number means that no potency is given here. Unmarked numbers belong to inactive results. Active and inactive are the calls of the source. Calls follow the shape of the dose curve; as a rule, active = well fitted curve in the direction sought with a large enough effect; inconclusive = small, poorly fitted or top-dose-only effect, or another doubt; inactive = no such curve, though single readings can be large; an effect the other way counts as inactive or inconclusive.

How the values were obtained:
[1] = qHTS of pediatric cancer cell lines to identify multiple opportunities for drug repurposing: Primary screen for SK-N-SH cells (AID 1347098); also: nearly all actives have a fitted effect of over 65% in size; also: potency is read from the fitted curve at half-maximal effect;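 as to activity change, negative = cytotoxic: DMSO served as neutral control and bortezomib at 2.3 µM as positive control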
Procedure, shortened: (§1)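 Cells (500-1,000/well) rested 5 h, then received compounds for 48 h; metabolically active cells were measured by CellTiter-Glo luminescence. Final concentrations spanned up to 46 µM (MIPE, 11-point) or 0.59 nM-46 µM (NPC, 8-point) in primary screens, 11-point in follow-ups.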

[2] = qHTS of pediatric cancer cell lines to identify multiple opportunities for drug repurposing: Primary screen for NB1643 cells (AID 1347099); also: nearly all actives have a fitted effect of over 50% in size; also: potency is read from the fitted curve at half-maximal effect
Procedure, shortened: (§2)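 Plated cells (500-1,000 per well, growth media) were allowed to settle for 5 hours, treated with compound dilutions for 48 hours, then lysed with CellTiter-Glo for 15 min at room temperature before luminescence reading.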

[3] = qHTS of pediatric cancer cell lines to identify multiple opportunities for drug repurposing: Primary screen for OHS-50 cells (AID 1347103); also: nearly all actives have a fitted effect of over 40% in size; also: potency is read from the fitted curve at half-maximal effect
Procedure, shortened: as §1

[4] = qHTS of pediatric cancer cell lines to identify multiple opportunities for drug repurposing: Primary screen for RD cells (AID 1347104); also: nearly all actives have a fitted effect of over 55% in size; also: potency is read from the fitted curve at half-maximal effect
Procedure, shortened: as §2

[5] = qHTS of pediatric cancer cell lines to identify multiple opportunities for drug repurposing: Primary screen for MG 63 (6-TG R) cells (AID 1347105); also: nearly all actives have a fitted effect of over 50% in size
Procedure, shortened: as §2

[6] = qHTS of pediatric cancer cell lines to identify multiple opportunities for drug repurposing: Primary screen for control Hh wild type fibroblast cells (AID 1347106);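 also: series mostly up to about 46 µM; a drop in luminescence marks cytotoxicity and a rise apparent proliferation; nearly all actives have a fitted effect of over 55% in size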
Procedure, shortened: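 Viability after 48 h compound treatment at 37C, 500-1,000 cells/well, read as ATP luminescence with CellTiter-Glo. Primary screens used 11-point (MIPE, 0.78 nM-46 µM) or 8-point (NPC, 0.59 nM-46 µM) final concentrations; follow-up screens used 11-point dilutions.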

[7] = qHTS of pediatric cancer cell lines to identify multiple opportunities for drug repurposing: Primary screen for Rh30 cells (AID 1347107); also: series mostly up to about 46 µM; nearly all actives have a fitted effect of over 75% in size
Procedure, shortened: (§3)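 Cells (500-1,000/well) in growth media were settled 5 h at 37 degrees C, then given compounds for 48 h. Viability was read as CellTiter-Glo luminescence. Primary runs used MIPE at 11 points (0.78 nM-46 µM) and NPC at 8 points (0.59 nM-46 µM); follow-ups used 11 points.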

[8] = qHTS of pediatric cancer cell lines to identify multiple opportunities for drug repurposing: Primary screen for Rh41 cells (AID 1347108); also: nearly all actives have a fitted effect of over 70% in size; also: potency is read from the fitted curve at half-maximal effect;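 as to activity change, negative = cytotoxic: series mostly up to about 46 µM; luminescence drop marks cytotoxic hits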
Procedure, shortened: as §2

[9] = qHTS of pediatric cancer cell lines to identify multiple opportunities for drug repurposing: Primary screen for LAN-5 cells (AID 1347100)
Procedure, shortened: as §3

[10] = qHTS of pediatric cancer cell lines to identify multiple opportunities for drug repurposing: Primary screen for BT-12 cells (AID 1347101); also: nearly all actives have a fitted effect of over 25% in size; also: potency is read from the fitted curve at half-maximal effect
Procedure, shortened: as §1

[11] = qHTS of pediatric cancer cell lines to identify multiple opportunities for drug repurposing: Primary screen for Rh18 cells (AID 1347102); also: nearly all actives have a fitted effect of over 65% in size; also: potency is read from the fitted curve at half-maximal effect
Procedure, shortened: as §3

[12] = qHTS of pediatric cancer cell lines to identify multiple opportunities for drug repurposing: Confirmatory screen for A673 cells (AID 1347110);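 also: potency is read from the fitted curve at half-maximal effect; cells exposed to compound for 48 h before the viability read; nearly all actives have a fitted effect of over 65% in size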
Procedure, shortened: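 Concentration-response curves came straight from titrations: 11 points (0.78 nM to 46 µM) for MIPE and several concentrations (0.59 nM to 46 µM) for NPC in primary, 11 points in follow-up. Readout: ATP luminescence at 48 h.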

[13] = qHTS of pediatric cancer cell lines to identify multiple opportunities for drug repurposing: Confirmatory screen for SK-N-MC cells (AID 1347111);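 also: potency is read from the fitted curve at half-maximal effect; cells exposed to compound for 48 h before the readout; nearly all actives have a fitted effect of over 70% in size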
Procedure, shortened: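 Metabolically active cells were quantified by ATP-dependent luminescence (CellTiter-Glo, 15 min at room temperature) following 48 h treatment. Cells had been plated at 500-1,000 per well and settled for 5 h beforehand.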

[14] = qHTS of pediatric cancer cell lines to identify multiple opportunities for drug repurposing: Confirmatory screen for BT-12 cells (AID 1347112); also: potency is read from the fitted curve at half-maximal effect; nearly all actives have a fitted effect of over 55% in size
Procedure, shortened: as §3

[15] = qHTS of pediatric cancer cell lines to identify multiple opportunities for drug repurposing: Confirmatory screen for LAN-5 cells (AID 1347113); also: potency is read from the fitted curve at half-maximal effect; nearly all actives have a fitted effect of over 65% in size
Procedure, shortened: as §3

[16] = qHTS of pediatric cancer cell lines to identify multiple opportunities for drug repurposing: Confirmatory screen for DAOY cells (AID 1347114)
Procedure, shortened: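 Viability measured as metabolically active cells via CellTiter-Glo luminescence following 48 hours of compound exposure, 11-point dilutions in confirmatory testing. 500-1,000 cells/well plated 5 hours before dosing; controls were DMSO and 2.3 µM bortezomib.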

[17] = qHTS of pediatric cancer cell lines to identify multiple opportunities for drug repurposing: Confirmatory screen for NB-EBc1 cells (AID 1347115);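 also: potency is read from the fitted curve at half-maximal effect; cells exposed to compound for 48 h before the viability read; nearly all actives have a fitted effect of over 45% in size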
Procedure, shortened: as §3

[18] = qHTS of pediatric cancer cell lines to identify multiple opportunities for drug repurposing: Confirmatory screen for BT-37 cells (AID 1347117); also: potency is read from the fitted curve at half-maximal effect; nearly all actives have a fitted effect of over 55% in size
Procedure, shortened: as §3

[19] = qHTS of pediatric cancer cell lines to identify multiple opportunities for drug repurposing: Confirmatory screen for TC32 cells (AID 1347118)
Procedure, shortened: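 Measured quantity: luminescence from CellTiter-Glo, reflecting metabolically active TC32 cells following 48 h of compound. Curves came straight from multi-point titrations, with 8 or 11 points in primary and 11 in confirmatory screening.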

[20] = qHTS of pediatric cancer cell lines to identify multiple opportunities for drug repurposing: Confirmatory screen for MG 63 (6-TG R) cells (AID 1347119)
Procedure, shortened: as §3

CCCc1ccc(OCC(=O)N2CCN(C(=O)COc3ccc(CCC)cc3OC)CC2)c(OC)c1
Potency [1]: inactive
Potency [2]: inactive
Potency [3]: inactive
Potency [4]: inactive
Potency [5]: inactive
Potency [6]: inactive
Potency [7]: inactive
Potency [8]: inactive

CC(COc1ccccc1)NN (stereo not drawn)
Potency [1]: inactive
Potency [9]: inactive
Potency [10]: inactive
Potency [11]: inactive
Potency [3]: inactive
Potency [4]: inactive
Potency [5]: inactive
Potency [6]: inactive
Potency [7]: inactive

CCOc1ccccc1OCC1CNCCO1 (stereo not drawn)
Potency [1]: inactive
Potency [2]: inactive
Potency [10]: inactive
Potency [11]: inactive
Potency [3]: inactive
Potency [4]: inactive
Potency [5]: inactive
Potency [6]: inactive
Potency [7]: inactive
Potency [8]: inactive

CCOC(=O)c1ccc(O)c(O)c1
Potency [1]: inactive
Potency [2]: inactive
Potency [11]: inactive
Potency [4]: inactive
Potency [5]: inactive
Potency [6]: inactive
Potency [7]: inactive
Potency [8]: inactive

CN1CCC(Nc2ncc3ncnc(Nc4ccc(F)c(Cl)c4)c3n2)CC1
Potency [1]: 17.2 µM (active)
Potency [2]: inactive
Potency [11]: 26.6 µM (active)
Potency [3]: 27.6 µM (active)
Potency [5]: inactive
Potency [7]: inactive
Potency [8]: inactive

COCCc1ccc(OCC2CO2)cc1 (stereo not drawn)
Potency [1]: inactive
Potency [2]: inactive
Potency [10]: inactive
Potency [3]: inactive
Potency [4]: inactive
Potency [5]: inactive
Potency [6]: inactive
Potency [7]: inactive
Potency [8]: inactive

CC(C(O)c1ccccc1)N(C)CCOC(c1ccccc1)c1ccccc1 (stereo not drawn)
Potency [1]: 30.7 µM (active)
Potency [2]: inactive
Potency [10]: 21.9 µM (active)
Potency [3]: 27.6 µM (active)
Potency [5]: inactive
Potency [6]: inactive
Potency [7]: inactive
Potency [8]: inactive

Fc1ccc(C(c2ccc(F)cc2)N2CCNCC2)cc1
Potency [1]: inactive
Potency [2]: inactive
Potency [10]: inactive
Potency [11]: inactive
Potency [4]: inactive
Potency [5]: inactive
Potency [6]: inactive
Potency [7]: inactive
Potency [8]: inactive

CCOC(=O)NNc1ccc(N(CC)CC(C)O)nn1 (stereo not drawn)
Potency [1]: inactive
Potency [2]: inactive
Potency [11]: inactive
Potency [3]: inactive
Potency [4]: inactive
Potency [5]: inactive
Potency [6]: inactive
Potency [7]: inactive
Potency [8]: inactive

CC(C)(C)c1nnc(NS(=O)(=O)c2ccccc2)s1
Potency [1]: inactive
Potency [2]: inactive
Potency [10]: inactive
Potency [11]: inactive
Potency [3]: inactive
Potency [4]: inactive
Potency [5]: inactive
Potency [6]: inactive
Potency [7]: inactive
Potency [8]: inactive

Nc1ccc(C(=O)N2CC3CC(CN(Cc4ccccc4)C3)C2)cc1
Potency [1]: inactive
Potency [2]: inactive
Potency [10]: inactive
Potency [3]: inactive
Potency [5]: inactive
Potency [6]: inactive
Potency [7]: inactive

CC(NC(CCc1ccccc1)C(=O)O)C(=O)N1C(=O)N(C)CC1C(=O)O (stereo not drawn)
Potency [1]: inactive
Potency [2]: inactive
Potency [10]: inactive
Potency [11]: inactive
Potency [3]: inactive
Potency [4]: inactive
Potency [5]: inactive
Potency [6]: inactive
Potency [7]: inactive
Potency [8]: inactive

Cc1ncc([N+](=O)[O-])n1C
Potency [1]: inactive
Potency [2]: inactive
Potency [10]: inactive
Potency [11]: inactive
Potency [3]: inactive
Potency [4]: inactive
Potency [5]: inactive
Potency [6]: inactive
Potency [7]: inactive
Potency [8]: inactive

COc1cc(C=O)ccc1O
Potency [1]: inactive
Potency [2]: inactive
Potency [10]: inactive
Potency [3]: inactive
Potency [5]: inactive
Potency [7]: inactive
Potency [8]: inactive

O=C(C1CCCCC1)N1CC(=O)N2CCCc3ccccc3C2C1 (stereo not drawn)
Potency [1]: inactive
Potency [2]: inactive
Potency [3]: inactive
Potency [5]: inactive
Potency [6]: inactive
Potency [7]: inactive
Potency [8]: inactive

CN(C)[C@@H]1C(=O)C(C(N)=O)=C(O)[C@@]2(O)C(=O)C3=C(O)c4c(O)cccc4C[C@H]3C[C@@H]12
Potency [1]: inactive
Potency [2]: inactive
Potency [10]: 17.4 µM (active)
Potency [4]: inactive
Potency [5]: inactive
Potency [6]: inactive
Potency [7]: inactive
Potency [8]: inactive

[O-][n+]1cccc(/C(Cl)=N/OC[C@@H](O)CN2CCCCC2)c1
Potency [1]: inactive
Potency [2]: inactive
Potency [10]: inactive
Potency [11]: inactive
Potency [3]: inactive
Potency [4]: inactive
Potency [5]: inactive
Potency [6]: inactive
Potency [7]: inactive
Potency [8]: inactive

Nc1nc2ccccc2n1Cc1ccc(F)cc1
Potency [1]: inactive
Potency [2]: inactive
Potency [11]: inactive
Potency [3]: 17.4 µM (active)
Potency [4]: inactive
Potency [5]: inactive
Potency [6]: inactive
Potency [7]: inactive

CO[C@@H]1[C@@H](OC)[C@H](C)[C@@](O)(CC(=O)O)O[C@H]1[C@H](C)[C@H]1O[C@@]2(CC[C@@](C)([C@H]3CC[C@@](C)([C@@H]4O[C@@H]([C@H]5O[C@](C)(O)[C@H](C)C[C@@H]5C)C[C@@H]4OC4C[C@H](OC)[C@@H](OC)[C@H](C)O4)O3)O2)C[C@H](O)[C@H]1C (stereo partly drawn)
Potency [1]: 2.44 µM (active)
Potency [2]: 841 nM (active)
Potency [10]: 0.347 µM (active)
Potency [3]: 0.389 µM (active)
Potency [4]: 4.73 µM (active)
Potency [7]: inactive
Potency [8]: 4.22 µM (active)
Potency [12]: 2.61 µM (active)
Potency [13]: 1.31 µM (active)
Potency [14]: 657 nM (active)
Potency [15]: 522 nM (active)
Potency [16]: 1.85 µM (active)
Potency [17]: 1.47 µM (active)
Potency [18]: 522 nM (active)
Potency [19]: 2.08 µM (active)
Potency [20]: 522 nM (active)

C#CC(C)(CC)OC(=O)c1ccccc1C(=O)O (stereo not drawn)
Potency [1]: inactive
Potency [2]: inactive
Potency [10]: inactive
Potency [11]: inactive
Potency [3]: inactive
Potency [4]: inactive
Potency [5]: inactive
Potency [6]: inactive
Potency [7]: inactive
Potency [8]: inactive

CC1CN(c2cc3c(cc2F)c(=O)c(C(=O)O)cn3-c2ccc(F)cc2F)CCN1 (stereo not drawn)
activity change, negative = cytotoxic [1]: -4.88% [at 6 µM]
activity change, negative = cytotoxic [2]: -5.39% [at 4.84 µM]
activity change, negative = cytotoxic [10]: -6.89% [at 6.03 µM]
activity change, negative = cytotoxic [3]: 83% [at 6.18 µM]
activity change, negative = cytotoxic [4]: -4.55% [at 4.84 µM]
activity change, negative = cytotoxic [5]: 29.5% [at 4.84 µM]
activity change, negative = cytotoxic [6]: -8.43% [at 4.84 µM]
activity change, negative = cytotoxic [7]: 5.93% [at 4.84 µM]
